Common to all, as to assay: NCI-60 one-dose screen, 48 h (100 = growth as untreated, 0 = no growth, -100 = all killed)
Common to all, as to settings: 10 µM unless noted

Test [1] has as its system HOP-62 NSCLC.
Test [2] has as its system NCI-H460 lung.
Test [3] deals with A549/ATCC NSCLC.
Test [4] concerns 786-0 renal.
For test [5], the system named is DU-145 prostate.
Test [6] relates to MALME-3M melanoma.
In test [7] the test system is SF-295 CNS.
For test [8], the system named is UACC-257 melanoma.
Test [9] concerns M14 melanoma.
For test [10], the system named is SNB-19 CNS.
Test [11] deals with UO-31 renal.
Test [12] has as its system A498 renal.
Test [13] has as its system HL-60(TB) leukemia.
Test [14] concerns OVCAR-5 ovarian.
In test [15] the test system is OVCAR-4 ovarian.
Test [16] relates to T-47D breast.
The test system of test [17] is HCC-2998 colon.
In test [18] the test system is RXF 393 renal.
Test [19] concerns SK-MEL-2 melanoma.
Test [20] deals with RPMI-8226 leukemia.

Molecules are shown by their SMILES. About 83,000 compounds went through this panel and 20% of them were active in at least one assay; those are over-represented in the sample as a whole.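 Note: values are percent growth. 100 is the growth of untreated cells, values between 100 and 0 indicate rising inhibition; between -100 and 0 indicates cell death.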 Values without a mark were called inactive. Activity calls are given as the source filed them. Rule for the calls: active = growth percent below 10; inactive = the rest.

Consider `c1cnc2c(c1)ccc1ncccc12`, for which the growth in test [1] is 103%; in test [2], 108%; in [3], 107%; in test [4], 105%; in [5], 107%; in test [6] it was 118%. In addition, the growth is 115% in test [7]; 96.6% in [8]; 91% in [9]; 95.7% in [10]; 93.2% in test [11]; 207% in test [12]. The growth is 93.6% in test [13]; 148% in [14]; 109% in test [15]; 111% in test [16]; 119% in test [17].

`CNC(=O)Oc1cccc(N(C)C)c1`: the growth in test [1] is 101%; in test [2], 105%; in test [3], 93%; in [4] it was 102%; in [5], 110%; in test [6], 101%. Besides, the growth is 103% in test [18]; 99.8% in [7]; 93.5% in test [8]; 107% in test [9]; 102% in [10]; 83.4% in test [19]. Further, the growth was 86.6% in test [11]; 104% in test [12]; 103% in test [13]; 101% in [20]; 102% in [14]; 106% in [15]. Further, the growth is 104% in test [16] and 111% in test [17].

Consider `CC[C@@H](C)/C=C(C)/C=C/C(=O)c1c(O)c(-c2ccc(O)cc2)cn(O)c1=O`, for which the growth was 9.35% (active) in test [1]; 1% (active) in test [2]; 3.85% (active) in [3]; 0.309% (active) in test [4]; 15.5% in test [5]; -7% (active) in [6]. Further, the growth is 19.8% in test [18]; -28.7% (active) in test [7]; -29.8% (active) in test [8]; -1.25% (active) in test [9]; 13.6% in test [10]; 59.7% in test [19]. The growth in test [11] was -8.98% (active); in test [12] it was 39.3%; in [20], 22.5%; in test [16], 15.8%; in [17], 36.4%.

Turning to `N#C[Se]CCN1C(=O)C2C(C1=O)[C@H]1C=C[C@@H]2S1` (stereo not given in full), the growth in [1] is -63.3% (active); in test [2], 2.86% (active); in test [3], -19.3% (active); in test [4], -30.5% (active); in test [5], -33.3% (active); in test [6], -40.5% (active). For the same compound, the growth in test [18] is -52.2% (active); in test [7], -34.8% (active); in test [8] it was 10.9%; in [9] it was -13.6% (active); in test [10], -19.1% (active); in [19], 23.4%. For the same compound, the growth in test [11] was -90.7% (active); in [13], -48.1% (active); in [20], -10.4% (active); in [14] it was 14.7%; in test [15], 25.3%; in test [16], 70.7%. For the same compound, the growth in test [17] is 67.4%.

Take `O=C1NC(=S)NC(=O)C1=Cc1ccccc1`: the growth was 101% in test [1]; 104% in test [2]; 101% in test [3]; 123% in [4]; 122% in test [5]; 132% in test [6]. Further, the growth in test [18] is 115%; in test [7] it was 97.9%; in [8] it was 115%; in [9], 108%; in test [10] it was 107%; in [19], 196%. Also, the growth in [11] is 87.7%; in [20], 130%; in test [14], 100%; in test [15], 114%; in [16], 93.4%; in test [17] it was 106%.

For the compound `CN1C(=O)NC(=O)C(N=Nc2ccc(Cl)cc2)C1=O` (stereo not given), the growth in [1] was 123%; in test [2], 102%; in test [3], 101%; in test [4], 78.4%; in test [5], 106%; in [6], 134%. Also, the growth in test [18] was 107%; in [8], 105%; in test [9] it was 81.5%; in [10], 106%; in [19], 117%; in test [11], 104%. Further, the growth was 60.9% in test [12]; 90.7% in [13]; 96.1% in test [20]; 98.9% in [14]; 101% in test [16]; 90.6% in test [17].

In the case of `CC1(C)CC(=O)CC(C)(C)N1N=O`, the growth was 97.3% in [1]; 114% in test [2]; 107% in [3]; 109% in [4]; 107% in test [5]; 130% in test [6]. In addition, the growth was 136% in test [18]; 111% in test [7]; 104% in test [8]; 102% in test [9]; 107% in test [10]; 91.5% in test [11]. The growth in test [12] is 106%; in test [13] it was 77.4%; in [14], 104%; in test [15] it was 113%; in test [16], 97.3%; in test [17], 97.9%.

Consider `C[C@@H]1O[C@@H](O[C@H]2CC[C@@]3(C)[C@H](CCC4[C@@H]3C(O)C[C@]3(C)[C@@H](c5ccc(=O)oc5)CC[C@]43O)C2)[C@H](O)[C@H](O)[C@H]1O` (stereo not given in full), for which the growth in [1] is -100% (active); in test [2], -80.7% (active); in [3], -83.6% (active); in test [4] it was -94.1% (active); in test [5], -70.1% (active); in [6], -45.9% (active). The growth in [18] was -52.3% (active); in [7], -71.5% (active); in test [8], -99.7% (active); in test [9], -70.7% (active); in [10], -91.1% (active); in test [19], -81% (active). In addition, the growth was -97.3% (active) in test [11]; -27.9% (active) in test [12]; -92% (active) in test [14]; -92.9% (active) in test [15]; -55.6% (active) in [16]; -73.6% (active) in test [17].

In the case of `O=C(O)C1[O][Sb][O]C1C(=O)O` (stereo not given), the growth in [1] was 109%; in test [2] it was 108%; in test [3], 103%; in test [4] it was 102%; in test [5], 91.4%; in [6], 86.8%. For the same compound, the growth in test [18] was 116%; in test [7], 123%; in test [8], 98.2%; in test [9], 94.5%; in test [10] it was 110%; in test [19], 96.5%. The growth was 90.7% in test [11]; 116% in test [12]; 91.1% in test [13]; 99.3% in [20]; 120% in test [14]; 99.2% in test [15]. Further, the growth in [16] was 89.3%; in test [17], 106%.

The record behind these values is PubChem BioAssay (NCI).
